Assay results published in the supplement of paper PMC10849652.
About 7,900 targets were measured; listed, in parts, are those with a hit and a random draw of the rest. About 0.6% of all pairs of compound and target were hits. Values without a mark were called inactive.

Tests used:
Test in all cases: log2 fold change, soluble protein after heating vs DMSO (PISA); higher = thermal stabilisation; K562 cells, 10 uM, 30 min; active = over 0.2 and 3.5 SD of the protein, either way, in both replicates (recomputed)
[1] = compound: C1=CC=C(C=C1)[C@H](COC2=CC3=C(C=C2)NC(=O)N3)NC(=O)C4=CC=CN(C4=O)CC5=CC(=C(C=C5)F)F
Procedure, shortened: (§1)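 K562 cells at 2×10^6 cells/mL were treated with 10 μM compound for 30 min. Aliquots were heated for 3 min across 48°C-58°C, pooled, and extracted in PBS with 0.5% NP-40 at 4°C; soluble protein was the supernatant after 21,000xg for 90 min. Soluble protein was quantified by TMTpro 16plex LC-MS/MS with channel sums equalised, and reported as log2 fold change in thermal stability against DMSO controls, with values from duplicates.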

[2] = compound: CC1=C(SC2=C1C(=N[C@H](C3=NN=C(N32)C)CC(=O)N)C4=CC=C(C=C4)Cl)C
Procedure, shortened: as §1

[3] = compound: CC1=C2C(=CC=C1)N=C(N(C2=O)C3=CC=CC=C3C)CN4C=NC5=C(N=CN=C54)N
Procedure, shortened: as §1

[4] = compound: Cc1sc2c(c1C)C(c1ccc(Cl)cc1)=N[C@@H](CC(=O)OC(C)(C)C)c1nnc(C)n1-2
Procedure, shortened: as §1

[5] = compound: c1ccc([C@@H]2C[C@H]2NC2CCNCC2)cc1
Procedure, shortened: as §1

CAMSAP1 isoform 3 (UniProt Q5T5Y3)
Sequence of UniProt Q5T5Y3 (Q5T5Y3 whole entry, looked up): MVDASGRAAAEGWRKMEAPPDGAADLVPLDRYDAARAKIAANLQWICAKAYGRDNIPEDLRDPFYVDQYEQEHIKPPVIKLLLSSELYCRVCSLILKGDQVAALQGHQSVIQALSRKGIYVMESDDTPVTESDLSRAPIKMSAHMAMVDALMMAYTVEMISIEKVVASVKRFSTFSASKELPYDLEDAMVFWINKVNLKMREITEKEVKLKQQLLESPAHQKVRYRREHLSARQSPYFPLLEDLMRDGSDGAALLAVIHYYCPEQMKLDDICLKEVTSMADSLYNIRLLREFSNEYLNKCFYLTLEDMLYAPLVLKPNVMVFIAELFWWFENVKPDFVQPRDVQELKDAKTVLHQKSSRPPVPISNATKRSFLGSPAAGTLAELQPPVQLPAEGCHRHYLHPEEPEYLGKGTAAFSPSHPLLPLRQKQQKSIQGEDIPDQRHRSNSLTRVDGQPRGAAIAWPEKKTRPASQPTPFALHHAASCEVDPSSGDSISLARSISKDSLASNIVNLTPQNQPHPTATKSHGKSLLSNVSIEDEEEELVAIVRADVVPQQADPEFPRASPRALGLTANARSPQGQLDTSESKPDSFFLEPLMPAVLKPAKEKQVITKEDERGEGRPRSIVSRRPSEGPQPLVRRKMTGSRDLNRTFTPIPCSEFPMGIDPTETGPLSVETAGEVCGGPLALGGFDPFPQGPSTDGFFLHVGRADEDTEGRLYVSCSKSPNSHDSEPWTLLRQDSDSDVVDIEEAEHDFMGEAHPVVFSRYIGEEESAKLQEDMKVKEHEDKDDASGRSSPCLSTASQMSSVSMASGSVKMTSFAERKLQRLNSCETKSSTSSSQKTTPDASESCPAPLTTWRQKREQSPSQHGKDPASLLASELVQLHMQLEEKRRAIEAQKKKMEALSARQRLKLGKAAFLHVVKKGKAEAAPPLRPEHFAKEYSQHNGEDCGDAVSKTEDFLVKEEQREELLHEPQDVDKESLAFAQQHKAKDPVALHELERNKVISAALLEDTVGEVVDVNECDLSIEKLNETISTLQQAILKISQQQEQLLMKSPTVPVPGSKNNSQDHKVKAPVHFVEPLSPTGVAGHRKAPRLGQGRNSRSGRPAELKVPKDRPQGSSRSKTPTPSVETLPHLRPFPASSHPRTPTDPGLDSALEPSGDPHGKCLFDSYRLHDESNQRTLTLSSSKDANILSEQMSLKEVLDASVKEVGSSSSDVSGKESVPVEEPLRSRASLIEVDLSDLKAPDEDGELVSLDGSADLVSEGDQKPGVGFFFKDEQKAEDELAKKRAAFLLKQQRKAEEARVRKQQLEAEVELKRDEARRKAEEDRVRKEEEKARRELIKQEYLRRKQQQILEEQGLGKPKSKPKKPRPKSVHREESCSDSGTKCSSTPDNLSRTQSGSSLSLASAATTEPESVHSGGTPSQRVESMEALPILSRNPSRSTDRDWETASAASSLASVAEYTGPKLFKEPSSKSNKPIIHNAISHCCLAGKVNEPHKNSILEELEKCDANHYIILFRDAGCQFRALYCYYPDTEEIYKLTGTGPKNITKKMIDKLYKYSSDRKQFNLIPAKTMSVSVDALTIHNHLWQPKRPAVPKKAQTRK
log2 fold change [1]: -0.06
log2 fold change [2]: 0.083
log2 fold change [3]: 0.221
log2 fold change [4]: 0.016
log2 fold change [5]: 0.02

CSNK2B (UniProt P67870)
log2 fold change [1]: -0.047
log2 fold change [2]: 0.043
log2 fold change [3]: 0
log2 fold change [4]: -0.028
log2 fold change [5]: 0.018

CAD (UniProt P27708)
log2 fold change [1]: -0.115
log2 fold change [2]: 0.048
log2 fold change [3]: -0.019
log2 fold change [4]: -0.005
log2 fold change [5]: -0.033

CDK5 (UniProt Q00535)
log2 fold change [1]: -0.015
log2 fold change [2]: 0.087
log2 fold change [3]: -0.003
log2 fold change [4]: -0.023
log2 fold change [5]: -0.005

CCNK isoform 4 (UniProt O75909)
log2 fold change [1]: 0.045
log2 fold change [2]: -0.115
log2 fold change [3]: 0.015
log2 fold change [4]: 0.103
log2 fold change [5]: 0.069

CDK12 (UniProt Q9NYV4)
log2 fold change [1]: 0.102
log2 fold change [2]: -0.425
log2 fold change [3]: -0.103
log2 fold change [4]: 0.112
log2 fold change [5]: 0.008

CIZ1 (UniProt Q9ULV3)
log2 fold change [1]: 0.021
log2 fold change [2]: 0.047
log2 fold change [3]: 0.025
log2 fold change [4]: 0.062
log2 fold change [5]: 0.029

CLCN7 (UniProt P51798)
log2 fold change [1]: -0.018
log2 fold change [2]: 0.024
log2 fold change [3]: -0.054
log2 fold change [4]: 0.024
log2 fold change [5]: -0.032

COX20 isoform 2 (UniProt Q5RI15)
log2 fold change [1]: 0.071
log2 fold change [2]: 0.05
log2 fold change [3]: 0
log2 fold change [4]: -0.022
log2 fold change [5]: 0.042

CNOT1 (UniProt A5YKK6)
log2 fold change [1]: -0.02
log2 fold change [2]: 0.021
log2 fold change [3]: 0.031
log2 fold change [4]: -0.017
log2 fold change [5]: -0.021

CNOT4 isoform 6 (UniProt O95628)
log2 fold change [1]: -0.019
log2 fold change [2]: 0.012
log2 fold change [3]: 0.068
log2 fold change [4]: -0.01
log2 fold change [5]: 0.018

CASP10 isoform 4 (UniProt Q92851)
Sequence of UniProt Q92851 (Q92851 whole entry, looked up): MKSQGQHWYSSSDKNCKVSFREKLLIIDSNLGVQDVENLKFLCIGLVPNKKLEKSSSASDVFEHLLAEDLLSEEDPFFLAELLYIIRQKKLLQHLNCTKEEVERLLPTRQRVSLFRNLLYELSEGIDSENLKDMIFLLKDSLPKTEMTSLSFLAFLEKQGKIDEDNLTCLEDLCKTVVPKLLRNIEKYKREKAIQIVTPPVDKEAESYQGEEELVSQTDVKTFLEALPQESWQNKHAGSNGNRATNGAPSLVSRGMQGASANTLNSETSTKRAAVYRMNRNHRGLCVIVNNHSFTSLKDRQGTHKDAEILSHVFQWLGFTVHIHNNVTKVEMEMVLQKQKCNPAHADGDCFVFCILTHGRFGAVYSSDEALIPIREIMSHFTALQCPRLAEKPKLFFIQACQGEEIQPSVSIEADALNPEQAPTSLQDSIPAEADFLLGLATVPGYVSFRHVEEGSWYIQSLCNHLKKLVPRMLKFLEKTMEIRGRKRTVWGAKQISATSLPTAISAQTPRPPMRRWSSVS
log2 fold change [1]: 0.064
log2 fold change [2]: 0.189
log2 fold change [3]: 0.114
log2 fold change [4]: 0.002
log2 fold change [5]: -0.145

CAMK2G isoform 6 (UniProt Q13555)
log2 fold change [1]: -0.017
log2 fold change [2]: 0.054
log2 fold change [3]: 0.044
log2 fold change [4]: 0.096
log2 fold change [5]: -0.021

COX5B (UniProt P10606)
log2 fold change [1]: 0.015
log2 fold change [2]: 0.104
log2 fold change [3]: -0.006
log2 fold change [4]: -0.126
log2 fold change [5]: -0.099

CASC3 (UniProt O15234)
log2 fold change [1]: 0.02
log2 fold change [2]: 0.044
log2 fold change [3]: 0.015
log2 fold change [4]: 0.244
log2 fold change [5]: 0.025

CNOT4 isoform 9 (UniProt O95628)
log2 fold change [1]: 0.009
log2 fold change [2]: -0.09
log2 fold change [3]: 0.147
log2 fold change [4]: -0.067
log2 fold change [5]: -0.055

CHST11 (UniProt Q9NPF2)
log2 fold change [1]: 0.018
log2 fold change [2]: -0.061
log2 fold change [3]: 0.055
log2 fold change [4]: 0.007
log2 fold change [5]: -0.139

CDAN1 (UniProt Q8IWY9)
log2 fold change [1]: -0.035
log2 fold change [2]: -0.049
log2 fold change [3]: 0.051
log2 fold change [4]: 0.091
log2 fold change [5]: 0.022

CORO2A (UniProt Q92828)
log2 fold change [1]: -0.057
log2 fold change [2]: -0.041
log2 fold change [3]: 0.061
log2 fold change [4]: 0.045
log2 fold change [5]: 0.071

CSNK2A1 (UniProt P68400)
log2 fold change [1]: 0.018
log2 fold change [2]: 0.033
log2 fold change [3]: 0.018
log2 fold change [4]: -0.008
log2 fold change [5]: 0.02

CCNC (UniProt P24863)
log2 fold change [1]: -0.139
log2 fold change [2]: -0.172
log2 fold change [3]: 0.01
log2 fold change [5]: -0.037

CLPP (UniProt Q16740)
log2 fold change [1]: 0.037
log2 fold change [2]: 0.153
log2 fold change [3]: 0.093
log2 fold change [4]: -0.124
log2 fold change [5]: 0.008

CCND3 (UniProt P30281)
log2 fold change [1]: -0.105
log2 fold change [2]: -0.015
log2 fold change [3]: 0.121
log2 fold change [4]: 0.033
log2 fold change [5]: 0.053

CHEK1 (UniProt O14757)
log2 fold change [1]: 0.006
log2 fold change [2]: 0.065
log2 fold change [3]: 0.087
log2 fold change [4]: 0.025
log2 fold change [5]: 0.01

CNDP2 (UniProt Q96KP4)
log2 fold change [1]: -0.006
log2 fold change [2]: 0.039
log2 fold change [3]: 0.023
log2 fold change [4]: 0.009
log2 fold change [5]: -0.041

CDKN1B (UniProt P46527)
log2 fold change [1]: -0.009
log2 fold change [2]: -0.029
log2 fold change [3]: -0.036
log2 fold change [5]: -0.004

CHKA (UniProt P35790)
log2 fold change [1]: -0.055
log2 fold change [2]: -0.023
log2 fold change [3]: 0.124
log2 fold change [4]: -0.004
log2 fold change [5]: 0.19

CFAP36 isoform 2 (UniProt Q96G28)
log2 fold change [1]: -0.042
log2 fold change [2]: 0.01
log2 fold change [3]: 0.383 (active)
log2 fold change [4]: -0.009
log2 fold change [5]: -0.158

CSNK1D (UniProt P48730)
log2 fold change [1]: -0.08
log2 fold change [2]: -0.067
log2 fold change [3]: -0.192
log2 fold change [4]: -0.011
log2 fold change [5]: -0.015

CCDC59 (UniProt Q9P031)
log2 fold change [1]: 0.012
log2 fold change [2]: -0.177
log2 fold change [3]: -0.214
log2 fold change [4]: 0.165
log2 fold change [5]: 0.052

CS (UniProt O75390)
Sequence of UniProt O75390 (O75390 whole entry, looked up): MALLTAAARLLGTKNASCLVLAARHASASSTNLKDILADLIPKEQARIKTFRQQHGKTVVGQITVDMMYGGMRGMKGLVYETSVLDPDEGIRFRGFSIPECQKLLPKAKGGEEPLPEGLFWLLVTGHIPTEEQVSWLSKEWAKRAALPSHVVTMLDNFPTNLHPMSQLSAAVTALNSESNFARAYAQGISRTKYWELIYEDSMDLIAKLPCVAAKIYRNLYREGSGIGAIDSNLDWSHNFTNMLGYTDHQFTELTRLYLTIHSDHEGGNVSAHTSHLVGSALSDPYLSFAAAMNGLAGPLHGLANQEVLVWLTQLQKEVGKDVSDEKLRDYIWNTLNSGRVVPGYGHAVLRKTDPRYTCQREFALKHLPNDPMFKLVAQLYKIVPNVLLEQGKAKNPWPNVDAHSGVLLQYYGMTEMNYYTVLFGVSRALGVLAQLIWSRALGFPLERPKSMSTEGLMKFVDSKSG
log2 fold change [1]: -0.043
log2 fold change [2]: 0.089
log2 fold change [3]: 0.053
log2 fold change [4]: -0.015
log2 fold change [5]: -0.016

CHST10 (UniProt O43529)
log2 fold change [1]: 0.004
log2 fold change [2]: -0.064
log2 fold change [4]: -0.052
log2 fold change [5]: 0.044

CMTM3 (UniProt Q96MX0)
log2 fold change [1]: -0.179
log2 fold change [2]: -0.001
log2 fold change [3]: -0.056
log2 fold change [4]: 0.044
log2 fold change [5]: 0.081

CBX5 (UniProt P45973)
log2 fold change [1]: -0.001
log2 fold change [2]: 0.029
log2 fold change [3]: 0.05
log2 fold change [4]: 0.016
log2 fold change [5]: 0.008

CDK1 (UniProt P06493)
log2 fold change [1]: -0.019
log2 fold change [2]: 0.036
log2 fold change [3]: 0.003
log2 fold change [4]: 0.019
log2 fold change [5]: 0.037

CD151 (UniProt P48509)
log2 fold change [1]: -0.126
log2 fold change [2]: 0.049
log2 fold change [3]: 0.031
log2 fold change [4]: -0.046
log2 fold change [5]: 0.101

CLN5 (UniProt O75503)
log2 fold change [1]: -0.003
log2 fold change [2]: -0.007
log2 fold change [4]: 0.057
log2 fold change [5]: -0.296

COASY isoform 2 (UniProt Q13057)
log2 fold change [1]: -0.03
log2 fold change [2]: 0.054
log2 fold change [3]: 0.053
log2 fold change [4]: -0.037
log2 fold change [5]: -0.021

CCZ1 (UniProt P86791)
Sequence of UniProt P86791 (P86791 whole entry, looked up): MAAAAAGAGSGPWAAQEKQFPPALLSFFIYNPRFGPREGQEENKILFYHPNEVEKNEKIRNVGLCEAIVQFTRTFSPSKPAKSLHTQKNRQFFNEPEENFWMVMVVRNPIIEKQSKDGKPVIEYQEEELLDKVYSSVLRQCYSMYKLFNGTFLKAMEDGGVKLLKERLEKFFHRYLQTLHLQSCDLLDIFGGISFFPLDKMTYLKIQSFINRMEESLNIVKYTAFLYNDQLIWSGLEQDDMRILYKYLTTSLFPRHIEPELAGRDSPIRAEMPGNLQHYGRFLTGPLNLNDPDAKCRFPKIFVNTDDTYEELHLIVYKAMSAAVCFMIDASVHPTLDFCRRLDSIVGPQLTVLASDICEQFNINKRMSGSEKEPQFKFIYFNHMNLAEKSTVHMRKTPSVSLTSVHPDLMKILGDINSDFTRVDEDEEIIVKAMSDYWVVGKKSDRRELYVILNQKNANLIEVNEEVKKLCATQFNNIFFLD
log2 fold change [1]: 0.011
log2 fold change [2]: 0.009
log2 fold change [3]: 0.02
log2 fold change [4]: 0.017
log2 fold change [5]: -0.024

CDK17 isoform 2 (UniProt Q00537)
log2 fold change [1]: -0.095
log2 fold change [2]: -0.006
log2 fold change [3]: -0.049
log2 fold change [5]: -0.083

CDC25B isoform 4 (UniProt P30305)
log2 fold change [1]: 0.107
log2 fold change [2]: 0.009
log2 fold change [3]: 0.101
log2 fold change [5]: -0.024

COX15 (UniProt Q7KZN9)
Sequence of UniProt Q7KZN9 (Q7KZN9 whole entry, looked up): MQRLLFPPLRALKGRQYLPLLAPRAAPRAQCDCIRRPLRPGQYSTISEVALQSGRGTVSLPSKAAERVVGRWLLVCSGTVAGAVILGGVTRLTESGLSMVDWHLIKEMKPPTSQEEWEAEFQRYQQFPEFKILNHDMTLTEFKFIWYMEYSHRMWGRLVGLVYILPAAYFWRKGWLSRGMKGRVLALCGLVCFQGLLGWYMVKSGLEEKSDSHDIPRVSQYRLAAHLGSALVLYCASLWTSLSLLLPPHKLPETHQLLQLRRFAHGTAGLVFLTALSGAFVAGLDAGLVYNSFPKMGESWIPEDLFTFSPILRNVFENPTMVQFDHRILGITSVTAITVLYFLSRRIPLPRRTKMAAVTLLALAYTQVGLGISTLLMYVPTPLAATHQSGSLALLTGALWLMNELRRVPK
log2 fold change [1]: -0.027
log2 fold change [2]: 0.071
log2 fold change [3]: 0.036
log2 fold change [4]: -0.013
log2 fold change [5]: -0.02

CRK (UniProt P46108)
log2 fold change [1]: 0
log2 fold change [2]: 0.013
log2 fold change [3]: 0.005
log2 fold change [4]: 0.028
log2 fold change [5]: -0.01

CDC42EP1 (UniProt Q00587)
Sequence of UniProt Q00587 (Q00587 whole entry, looked up): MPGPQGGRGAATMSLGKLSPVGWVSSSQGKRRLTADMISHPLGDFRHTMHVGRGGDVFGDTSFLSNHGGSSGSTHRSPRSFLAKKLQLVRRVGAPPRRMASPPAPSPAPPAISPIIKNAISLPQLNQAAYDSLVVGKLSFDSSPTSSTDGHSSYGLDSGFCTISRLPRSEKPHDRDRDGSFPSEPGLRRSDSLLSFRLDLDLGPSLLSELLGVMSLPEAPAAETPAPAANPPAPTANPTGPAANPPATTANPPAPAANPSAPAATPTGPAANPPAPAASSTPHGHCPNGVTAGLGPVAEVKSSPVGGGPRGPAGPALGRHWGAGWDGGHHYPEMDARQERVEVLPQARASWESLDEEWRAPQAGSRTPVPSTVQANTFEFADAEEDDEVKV
log2 fold change [1]: -0.067
log2 fold change [2]: 0.107
log2 fold change [3]: 0.041
log2 fold change [4]: 0.043
log2 fold change [5]: -0.029

CHAC2 (UniProt Q8WUX2)
Sequence of UniProt Q8WUX2 (Q8WUX2 whole entry, looked up): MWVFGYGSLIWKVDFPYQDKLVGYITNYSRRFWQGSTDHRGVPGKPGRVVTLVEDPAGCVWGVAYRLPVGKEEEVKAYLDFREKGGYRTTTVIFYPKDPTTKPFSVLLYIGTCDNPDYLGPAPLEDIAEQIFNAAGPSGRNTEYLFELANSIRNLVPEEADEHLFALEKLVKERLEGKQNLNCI
log2 fold change [1]: -0.036
log2 fold change [2]: -0.034
log2 fold change [3]: -0.034
log2 fold change [4]: 0.008
log2 fold change [5]: 0.027

CDC42BPB (UniProt Q9Y5S2)
log2 fold change [1]: -0.114
log2 fold change [2]: -0.031
log2 fold change [3]: 0.009
log2 fold change [4]: 0.025
log2 fold change [5]: -0.004

CIR1 (UniProt Q86X95)
log2 fold change [1]: -0.075
log2 fold change [2]: -0.286
log2 fold change [3]: -0.241
log2 fold change [4]: 0.198
log2 fold change [5]: 0.217

CPD (UniProt O75976)
log2 fold change [1]: 0.008
log2 fold change [2]: 0.014
log2 fold change [3]: 0.044
log2 fold change [4]: -0.013
log2 fold change [5]: 0.053

CLASP2 isoform 3 (UniProt O75122)
log2 fold change [1]: -0.065
log2 fold change [2]: 0.053
log2 fold change [3]: 0.091
log2 fold change [4]: -0.024
log2 fold change [5]: -0.014

COX6B1 (UniProt P14854)
Sequence of UniProt P14854 (P14854 whole entry, looked up): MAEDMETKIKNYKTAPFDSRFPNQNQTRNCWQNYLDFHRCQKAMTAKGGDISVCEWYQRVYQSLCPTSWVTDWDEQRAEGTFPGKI
log2 fold change [1]: 0.007
log2 fold change [2]: 0.141
log2 fold change [3]: 0.003
log2 fold change [4]: -0.153
log2 fold change [5]: -0.054

CASTOR2 (UniProt A6NHX0)
log2 fold change [1]: 0.056
log2 fold change [2]: 0.078
log2 fold change [3]: 0.039
log2 fold change [4]: -0.065
log2 fold change [5]: -0.016

CDK4 (UniProt P11802)
Sequence of UniProt P11802 (P11802 whole entry, looked up): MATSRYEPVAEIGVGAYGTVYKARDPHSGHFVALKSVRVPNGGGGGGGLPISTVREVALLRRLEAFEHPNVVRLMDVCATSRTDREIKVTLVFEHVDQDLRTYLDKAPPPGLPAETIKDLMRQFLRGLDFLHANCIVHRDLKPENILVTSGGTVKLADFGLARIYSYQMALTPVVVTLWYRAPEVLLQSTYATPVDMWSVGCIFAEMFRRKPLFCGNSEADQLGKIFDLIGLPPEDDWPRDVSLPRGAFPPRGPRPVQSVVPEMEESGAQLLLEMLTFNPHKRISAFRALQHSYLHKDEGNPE
log2 fold change [1]: 0.012
log2 fold change [2]: 0.128
log2 fold change [3]: 0.119
log2 fold change [5]: -0.165

CALCOCO2 isoform 4 (UniProt Q13137)
Sequence of UniProt Q13137 (Q13137 whole entry, looked up): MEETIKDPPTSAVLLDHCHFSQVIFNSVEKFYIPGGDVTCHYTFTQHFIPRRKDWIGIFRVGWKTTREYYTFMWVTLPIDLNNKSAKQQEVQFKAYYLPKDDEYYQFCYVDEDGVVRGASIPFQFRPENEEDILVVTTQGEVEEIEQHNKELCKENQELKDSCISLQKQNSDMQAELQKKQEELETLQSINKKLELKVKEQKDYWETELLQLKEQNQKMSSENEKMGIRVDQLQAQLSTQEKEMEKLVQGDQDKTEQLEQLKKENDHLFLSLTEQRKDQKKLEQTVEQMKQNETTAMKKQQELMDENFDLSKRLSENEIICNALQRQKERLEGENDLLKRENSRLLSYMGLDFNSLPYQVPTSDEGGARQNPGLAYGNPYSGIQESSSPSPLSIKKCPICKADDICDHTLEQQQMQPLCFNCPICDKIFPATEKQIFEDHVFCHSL
log2 fold change [1]: -0.036
log2 fold change [2]: -0.002
log2 fold change [3]: -0.04
log2 fold change [4]: 0.049
log2 fold change [5]: 0.026

CSTF2 (UniProt P33240)
log2 fold change [1]: 0.017
log2 fold change [2]: 0.04
log2 fold change [3]: 0.057
log2 fold change [4]: -0.026
log2 fold change [5]: 0.021
